Drawing on PubChem BioAssay (NCI), this text covers growth for eight compounds.

Compounds without any hit were thinned out: in the full panel of roughly 83,000, 20% have a hit.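 Results are percent growth after 48 hours of single-concentration exposure. 100 means growth as in untreated cells, lower positive values show inhibition; negative values down to -100 show cell death.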 Values without a mark were called inactive. Active and inactive are the calls of the source. Rule for the calls: active = growth percent below 10; inactive = the rest.

Holding throughout (experiment): NCI-60 one-dose screen, 48 h (100 = growth as untreated, 0 = no growth, -100 = all killed)
What all share (settings): 10 µM unless noted

For assay [1], the system named is EKVX NSCLC.
The subject of assay [2] is SN12C renal.
Assay [3] has as its system UO-31 renal.
For assay [4], the system named is TK-10 renal.
The subject of assay [5] is ACHN renal.
The test system of assay [6] is CAKI-1 renal.
The subject of assay [7] is A498 renal.
For assay [8], the system named is CCRF-CEM leukemia.
For assay [9], the system named is MOLT-4 leukemia.
Assay [10] has as its system SR leukemia.
The subject of assay [11] is RPMI-8226 leukemia.
The subject of assay [12] is OVCAR-8 ovarian.
Assay [13] concerns OVCAR-5 ovarian.
The subject of assay [14] is OVCAR-4 ovarian.
For assay [15], the system named is SK-OV-3 ovarian.
Assay [16] relates to IGROV1 ovarian.
The test system of assay [17] is OVCAR-3 ovarian.
Assay [18] relates to NCI/ADR-RES ovarian.

With `COc1ccc(-c2cc3c(C)nc(N)nc3n(C3CCC(OCCO)CC3)c2=O)cn1` (centres undefined), the growth in [1] was -4.74% (active); in assay [2], 7.14% (active); in assay [3], -33.8% (active); in [4], -43.4% (active); in assay [5], -10.3% (active); in assay [6], -43.4% (active). For the same compound, the growth in assay [7] is -55.8% (active); in [8] it was 14.6%; in assay [9], 8.49% (active); in assay [10], 1.95% (active); in assay [11] it was 3.64% (active); in [12], -12.6% (active). For the same compound, the growth is -18.8% (active) in [13]; -7.57% (active) in assay [14]; -49.9% (active) in assay [15]; -36.9% (active) in assay [16]; -10.5% (active) in assay [17]; -14.7% (active) in [18].
With `COc1ccc(-c2ccc3ncc4c(c3c2)n(-c2ccc(N3CCNCC3)c(C(F)(F)F)c2)c(=O)n4C)cn1`, the growth was -77.1% (active) in assay [1]; -80.7% (active) in assay [2]; -90.9% (active) in assay [3]; -90.2% (active) in assay [4]; -97.5% (active) in [5]; -94.8% (active) in assay [6]. For the same compound, the growth in assay [7] is -79.2% (active); in assay [8], -47.1% (active); in assay [9], -50.8% (active); in assay [10], -34.6% (active); in [11], -46.3% (active); in assay [12], -62.9% (active). The growth was -80.6% (active) in assay [13]; -76.9% (active) in assay [14]; -83.9% (active) in assay [15]; -79.4% (active) in [16]; -91.1% (active) in assay [17]; -70% (active) in assay [18].
For the compound `CO[C@@H](C)Cn1c(=O)n(C)c2cnc3ccc(-c4cncc(C(C)(C)O)c4)cc3c21`, the growth in assay [1] is 4.47% (active); in [2] it was 14.5%; in [3], -18.6% (active); in [4], -49.6% (active); in assay [5], 3.66% (active); in assay [6] it was -15.5% (active). In addition, the growth in [7] is -55.5% (active); in [8] it was 10.4%; in assay [9], -8.71% (active); in assay [10] it was -2.77% (active); in assay [11], -16.8% (active); in assay [12], -13% (active). For the same compound, the growth in [13] was 5.28% (active); in [14], -14.6% (active); in assay [15], -36.5% (active); in [16] it was -25.7% (active); in assay [17], 8.39% (active); in assay [18], -1.12% (active).
Consider `COc1ccc(Cl)c(Nc2nc3ccccc3nc2NS(=O)(=O)c2cccc(NC(=O)C(C)(C)N)c2)c1`, for which the growth was 48.5% in assay [1]; 51.2% in [2]; 8.83% (active) in assay [3]; 29.8% in [4]; 40.3% in assay [5]; 29% in assay [6]. In addition, the growth in [7] is -33.2% (active); in [8], 46.9%; in [9], 13.4%; in [10], 54.9%; in assay [11], 51.5%; in assay [12], 53.3%. The growth in assay [13] is 45.7%; in assay [14], 68%; in assay [15], 4.52% (active); in assay [16], -16.9% (active); in [17] it was 36.9%; in assay [18], 52.6%.
As for `CCN1CCN(Cc2ccc(-c3cc4c(N[C@H](C)c5ccccc5)ncnc4[nH]3)cc2)CC1`, the growth in [1] was 41.8%; in assay [2], 25%; in [3], 13.5%; in assay [4], 2.14% (active); in [5], 9.72% (active); in assay [6], 21.7%. Moreover, the growth was 25.4% in assay [7]; 25.4% in assay [8]; 37.8% in [9]; 21.2% in [10]; 55.9% in assay [11]; 35.6% in [12]. The growth in assay [13] was 8.61% (active); in [14], 76.2%; in assay [15] it was -7.56% (active); in assay [16], -1.26% (active); in assay [17], 56.8%; in [18] it was 46.7%.
In the case of `CNC(=O)c1cc(Oc2ccc(NC(=O)Nc3ccc(Cl)c(C(F)(F)F)c3)c(F)c2)ccn1`, the growth in assay [1] is -3.92% (active); in [2], -40.4% (active); in assay [3], -43.1% (active); in [4], -3.33% (active); in [5], 0.875% (active); in assay [6], 1.01% (active). The growth in assay [7] is -61.7% (active); in assay [8], 1.42% (active); in assay [9], -7.86% (active); in assay [10] it was -32.6% (active); in [11], -34% (active); in assay [12], -1.84% (active). Moreover, the growth in assay [13] is 3.12% (active); in [14] it was 8.63% (active); in assay [15] it was -16.7% (active); in [16], -20.8% (active); in assay [17], 0.719% (active); in assay [18] it was -14.3% (active).
For the compound `CS(=O)(=O)CCNCc1ccc(-c2ccc3ncnc(Nc4ccc(OCc5cccc(F)c5)c(Cl)c4)c3c2)o1`, the growth in assay [1] is 29.9%; in [2], -17.9% (active); in [3] it was 19.6%; in assay [4] it was 7.31% (active); in [5], 30.2%; in [6] it was 40.1%. Besides, the growth in assay [7] was 7.48% (active); in assay [8] it was 5.76% (active); in assay [9], 4.21% (active); in assay [10] it was 3.31% (active); in assay [11] it was -15.4% (active); in assay [12], -26.5% (active). In addition, the growth in assay [13] was 65.2%; in assay [14] it was -51.2% (active); in assay [15] it was -6.37% (active); in assay [16], 9.76% (active); in assay [17], -63.1% (active); in assay [18] it was 8.75% (active).
Turning to `Cn1cnc(-c2cc3nccc(Oc4ccc(NC(=S)NC(=O)Cc5ccccc5)cc4F)c3s2)c1`, the growth was 109% in assay [1]; 54.1% in assay [2]; 72.2% in assay [3]; 85.1% in assay [4]; 80.4% in [5]; 80.8% in assay [6]. The growth is 62.9% in assay [7]; 58.6% in assay [8]; 69.4% in assay [9]; 69.3% in assay [10]; 54.9% in assay [11]; 75.9% in [12]. Besides, the growth is 111% in [13]; 86.7% in [14]; 82.6% in assay [15]; 95.4% in assay [16]; 80.5% in [17]; 96% in assay [18].
